Measurements published in PubChem BioAssay (NCATS).
Results filed as inconclusive are left out. A number with no mark means an inactive call. The source made the active and inactive calls. Calls come from the whole dose curve; as a rule, active = well fitted cell-killing curve with a large enough effect; inconclusive = small, poorly fitted or top-dose-only effect; inactive = no such curve, though single readings can be large or run the other way. Where a SMILES comes first, the peptide text is derived from it.

experiment: qHTS of pediatric cancer cell lines to identify multiple opportunities for drug repurposing: Primary screen for OHS-50 cells (AID 1347103); settings: OHS-50 osteosarcoma viability, CellTiter-Glo luminescence, 48 h; series mostly up to 57.3 µM; activity change, negative = cytotoxic: at the top concentration; note: nearly all actives have a fitted effect of over 40% in size
Excerpt: Drug repurposing or repositioning has been offered as a strategy for drug development in oncology programs. This approach has special potential for childhood cancers and other rare or orphan diseases, where the expected return on new drug development has been a disincentive to pharmaceuticals.
In this project we exploit the poly-pharmacology of drugs to discover new indications via phenotypic screening of a panel of 19 well-characterized cell lines derived from solid tumors seen in children and adolescents. The goal is to identify approved drugs with previously unrecognized anticancer properties that has the potential to reveal new mechanisms and biological processes involved in carcinogenesis or drug resistance. We employed a titration-based paradigm (quantitative high-throughput screening or qHTS), where all compounds were tested at multiple concentrations for their effect on cell viability. Concentration-response curves (CRCs) were derived directly from the primary screen, and both potency and efficacy values were used to identify compounds with robust bioactivity profiles. We screened the NIH Chemical Genomics Center (NCGC) Pharmaceutical Collection (NPC) and Mechanism Interrogation Plate (MIPE) small molecule collections of approved and investigational compounds against these cell lines; and measured metabolically active cells after 48 hours of compound treatment as a proxy for cell viability.
Assay Submitter: Nathalia J. Martinez, National Center for Advancing Translational Sciences, National Institutes of Health, Rockville, MD, USA; email: natalia.martinez@nih.gov
[1] Shen, M et al. Quantitative high-throughput phenotypic screening of pediatric cancer cell lines identifies multiple opportunities for drug repurposing. Oncotarget 2017 Dec 19;9(4):4758-4772. PMID 29435139.
The cells were obtained from University of North Carolina (UNC), Pediatric Preclinical Testing Program (PPT), and Coriell Institute (CI).
qHTS cell viability assay:
Cells were assayed in growth media at a density of 500-1,000 cells/well. Five microliters of cells were dispensed into 1,536-well, white, solid-bottom, TC-treated plates (Greiner Bio One) using a multidrop dispenser and incubated at 37 degrees C, 5% CO2, under a humidified atmosphere for 5 hours. Twenty-three nanoliters of compounds and controls (neutral control DMSO or positive control bortezomib at final concentration of 2.3 µM) were subsequently transferred by Kalypsys pintool. For primary screens, the MIPE collection was tested at 11-point dilutions (final concentrations range from 0.78 nM to 46 µM) and the NPC collection at 8-point dilutions (final concentrations range from 0.59 nM to 46 µM). Compounds tested in follow-up screens were assayed at 11-point dilutions. Cells were incubated for 48 hours, followed by addition of 3 µL of CellTiter-Glo (Promega). After a 15 min incubation at room temperature, samples were analyzed for luminescence intensity using a ViewLux High-throughput CCD imager equipped with clear filters.
Potency is the fitted concentration of half-maximal effect.

| SMILES | activity change, negative = cytotoxic | Potency |
| --- | --- | --- |
| CCCCCCCC(=O)[O-].CCCCCCCC(=O)[O-].[Zn+2] | 7.02% |  |
| CC(C(=O)O)c1ccc(/C=C2\CCCCC2=O)cc1 (stereo not given) | 23.2% |  |
| O=c1[nH]c2ccccc2c(=O)n1CCCl | 10.1% |  |
| OC[C@]1(O)OC[C@@H](O)[C@H](O)[C@@H]1O | 14.4% |  |
| O=C(CCCCCCCCC#CI)Oc1ccccc1 | -3.83% |  |
| CC1CN(c2cc3c(cc2F)c(=O)c(C(=O)O)cn3-c2ccc(F)cc2F)CCN1 (stereo not given) | 83% [at 6.18 µM] |  |
| O=C(O)Cn1c(=O)n(Cc2ccc(Br)cc2F)c(=O)c2ccc(Cl)cc21 | 25.6% |  |
| CC(=O)N[C@@H](CO)C(=O)N[C@@H](CC(=O)O)C(=O)N[C@@H](CCCCN)C(=O)N1CCC[C@H]1C(=O)O (Ac-SDKP-OH) | 7.14% |  |
| COc1cc(/C=C/C(N)=O)cc(OC)c1OC | 12.9% |  |
| CC1CCCCN1CCCOC(=O)c1ccc(OC2CCCCC2)cc1 (stereo not given) |  | 24.6 µM (active) |
| C[C@H]1C[C@H]2[C@@H]3CCC4=CC(=O)C=C[C@]4(C)[C@H]3C(=O)C[C@]2(C)[C@@]1(O)C(=O)CO | -1.29% |  |
| O=C1c2ccccc2CCc2ccccc21 | -10.1% |  |
| OC1(c2ccccc2)CCNCC1 | 3.43% |  |
| O=P(O)(O)OCC(O)CO (stereo not given) | 9.99% |  |
| Nc1ccc(O)cc1 | 13.4% |  |
| Nc1c(NC/C=C\COc2cc(CN3CCCCC3)ccn2)c(=O)c1=O | -4.01% [at 19.7 µM] |  |
| Cc1ccccc1C(=O)N1CC/C(=N\OS(=O)(=O)O)c2ccc(Cl)cc21 | 8.38% |  |
| C[N+]1(C)CCC(OC(=O)C(O)(c2ccccc2)C2CCCC2)C1 (stereo not given) | -19.4% |  |
| CN(CC1(C)CCCO1)S(=O)(=O)c1ccc(Cl)c(S(N)(=O)=O)c1 (stereo not given) | 13.7% |  |
| O=C(O)[C@H](O)[C@@H](O)[C@H](O[C@@H]1O[C@H](CO)[C@H](O)[C@H](O)[C@H]1O)[C@H](O)CO | -7.01% |  |

| SMILES | activity change, negative = cytotoxic | Potency |
| --- | --- | --- |
| COc1cc2c(cc1OC)CN(C(=O)[C@H](C)N[C@@H](CCc1ccccc1)C(=O)O)[C@H](C(=O)O)C2 | -2.37% |  |
| Cc1ccc2ccc(Cl)cc2n1 | 8.78% |  |
| CC(C)(C)NCC(O)COc1ccccc1OCC1CCCO1 (stereo not given) | 5.76% |  |
| N#Cc1cc(NC(=O)C(=O)O)c(Cl)c(NC(=O)C(=O)O)c1 | 19.7% |  |
| C[C@H](CN1CCCC1)C(=O)c1ccc(C(F)(F)F)cc1 | -5.4% |  |
| COC(=O)/C=C\C(=O)OC | 4.94% |  |
| CCCC(=O)O[C@]1(C(=O)CCl)[C@@H](C)C[C@H]2[C@@H]3CCC4=CC(=O)C=C[C@]4(C)[C@@]3(F)C(=O)C[C@@]21C |  | 13.8 µM (active) |
| CCC(=O)O[C@]1(C(=O)COC)[C@@H](C)C[C@H]2[C@@H]3CCC4=CC(=O)C=C[C@]4(C)C3(F)[C@@H](O)C[C@@]21C (stereo not given in full) | 6.74% |  |
| CN1N=C(C(N)=O)CCC1=O | 3.96% |  |
| CN(C)C(=O)CNC(=O)Cc1ccccc1 | -8.44% |  |
| C[C@]12CCC(=O)C=C1CC[C@@H]1[C@@H]2[C@@H](O)C[C@@]2(C)[C@H]1CC[C@]2(O)C(=O)COC(=O)CCC(=O)O | -8.73% |  |
| Nc1cccc2c(N)cccc12 |  | 31.7 µM (active) |
| O=C(O)C(=O)Nc1cccc(-c2nn[nH]n2)c1 | 6.51% |  |
| Cc1cc(OCCOCC[N+](C)(C)Cc2ccccc2)ccc1C(C)(C)CC(C)(C)C |  | 4.37 µM (active) |
| CC(C)(Oc1ccc(Cl)cc1)C(=O)OCCCOC(=O)C(C)(C)Oc1ccc(Cl)cc1 | 6.14% |  |
| CO[C@@]1(NC(=O)CSC[C@@H](N)C(=O)O)C(=O)N2C(C(=O)O)=C(CSc3nnnn3C)CS[C@@H]21 | 3.06% |  |
| CCOC(=O)[C@H](CCc1ccccc1)N[C@@H](C)C(=O)N(CC(=O)O)C1Cc2ccccc2C1 | 3.15% |  |
| CCCCCCCCCCCCCCCC[N+](C)(C)Cc1ccccc1 |  | 11 µM (active) |
| Cc1cnc(NS(=O)(=O)c2ccc(N)cc2)nc1 | 11.9% |  |
| CC(NN)c1ccccc1 (stereo not given) | 7.32% [at 19.7 µM] |  |
